Screening data: PubChem, several laboratories
In the library only some 1.3% were active in any assay of this set; here they are far more common.
LRH-1 inv ag: LRH-1 (NR5A2) inverse agonists, primary screen, cell-based, luminescence, HEK293T, StAR-luciferase reporter; inhibition, % at 3.6 µM; LRH-1 transfected, 24 h; AID 602396, 2012; 360,000 compounds, 0.13% hits;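 active = inhibition above the mean inhibition of all tested compounds plus 3 SD, cut at about 73% in these data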
SRC3 inh: SRC3 coactivator transcriptional activity inhibitors, primary screen, cell-based, luminescence; Nuclear receptor coactivator 3 (Homo sapiens), Q9Y6Q9; HEK293 GAL4-SRC3 luciferase reporter; inhibition, % at 3.6 µM; 360,000 compounds, 0.17% hits;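 active = inhibition above a per-campaign cutoff, the mean of all compounds plus 3 SD, cut at about 60% in these data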;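 note: higher means less SRC3-driven luciferase light from the GAL4 reporter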
COUP-TFII inh: NR2F2 transcriptional activity inhibitors, primary screen, cell-based, luciferase reporter, HEK293T, luminescence; HEK293T NGFI-A luciferase reporter; inhibition, % at 8.6 µM; 370,000 compounds, 0.7% hits; AID 686940, 2013;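 active = inhibition above a per-plate cutoff, mean inhibition of test wells between control levels plus 3 SD, cut at about 38% in these data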;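 note: cells cotransfected with COUP-TFII expression vector driving the NGFI-A reporter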
NCOA1 inh: SRC1 coactivator transcriptional activity inhibitors, primary screen, cell-based, luminescence; Nuclear receptor coactivator 1 (Homo sapiens), Q15788; AID 588354, 2011; inhibition, % at 3.6 µM; HEK293 GAL4-SRC1 luciferase reporter; 360,000 compounds, 0.12% hits;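 active = inhibition above the campaign mean plus 3 SD, with each screening campaign given its own cutoff, cut at about 60% in these data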
Target sequence (Q15788 whole entry, looked up, the tested form may be a part): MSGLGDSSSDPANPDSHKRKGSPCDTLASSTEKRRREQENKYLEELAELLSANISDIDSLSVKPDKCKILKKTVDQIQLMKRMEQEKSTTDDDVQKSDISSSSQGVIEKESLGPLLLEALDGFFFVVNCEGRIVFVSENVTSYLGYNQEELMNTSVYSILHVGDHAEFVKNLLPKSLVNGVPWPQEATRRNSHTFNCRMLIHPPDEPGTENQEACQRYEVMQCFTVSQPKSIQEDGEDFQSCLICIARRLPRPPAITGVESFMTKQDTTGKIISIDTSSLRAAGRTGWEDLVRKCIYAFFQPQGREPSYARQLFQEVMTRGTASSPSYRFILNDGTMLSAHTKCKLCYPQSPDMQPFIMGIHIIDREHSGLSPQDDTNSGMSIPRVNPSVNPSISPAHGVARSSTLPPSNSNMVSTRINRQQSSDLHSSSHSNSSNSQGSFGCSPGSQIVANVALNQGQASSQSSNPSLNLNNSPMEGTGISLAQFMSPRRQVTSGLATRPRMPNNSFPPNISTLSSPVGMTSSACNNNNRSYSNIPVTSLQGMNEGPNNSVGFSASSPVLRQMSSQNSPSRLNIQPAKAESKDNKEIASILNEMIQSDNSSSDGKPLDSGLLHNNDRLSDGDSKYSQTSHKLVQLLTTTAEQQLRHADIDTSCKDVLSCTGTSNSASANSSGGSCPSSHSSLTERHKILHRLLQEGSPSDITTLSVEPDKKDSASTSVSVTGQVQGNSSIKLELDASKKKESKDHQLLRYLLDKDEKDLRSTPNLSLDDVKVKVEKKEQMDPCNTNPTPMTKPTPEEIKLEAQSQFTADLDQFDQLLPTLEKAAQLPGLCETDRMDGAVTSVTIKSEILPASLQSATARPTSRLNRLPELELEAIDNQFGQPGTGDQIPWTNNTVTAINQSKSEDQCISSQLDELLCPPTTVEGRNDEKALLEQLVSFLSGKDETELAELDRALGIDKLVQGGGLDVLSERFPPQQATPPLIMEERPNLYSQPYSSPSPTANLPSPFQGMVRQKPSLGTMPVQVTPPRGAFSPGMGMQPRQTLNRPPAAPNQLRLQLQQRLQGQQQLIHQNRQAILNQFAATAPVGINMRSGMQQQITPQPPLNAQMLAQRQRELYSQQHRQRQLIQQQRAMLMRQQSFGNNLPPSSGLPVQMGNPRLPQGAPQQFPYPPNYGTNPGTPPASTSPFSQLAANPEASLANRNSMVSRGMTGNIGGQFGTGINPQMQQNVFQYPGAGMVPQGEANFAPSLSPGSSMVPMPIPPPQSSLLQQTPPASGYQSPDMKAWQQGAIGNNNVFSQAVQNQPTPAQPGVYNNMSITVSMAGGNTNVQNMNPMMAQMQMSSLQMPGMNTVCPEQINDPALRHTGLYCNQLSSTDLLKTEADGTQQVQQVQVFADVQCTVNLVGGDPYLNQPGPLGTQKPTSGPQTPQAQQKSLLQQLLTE
SRC2 inh: inhibition of GAL4-SRC2 driven luciferase reporter, primary screen, SRC2 inhibitor project, cell-based, luminescence | Nuclear receptor coactivator 2 (Homo sapiens), Q15596 | HEK293 GAL4-SRC2 luciferase reporter | inhibition, % at 9 µM | 370,000 compounds, 0.17% hits | AID 651957, 2012;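 active = inhibition above the mean inhibition of all tested compounds plus 3 SD, set per campaign, cut at about 52% in these data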
Gli-Sufu block: Gli-Sufu pathway antagonists, primary screen, luciferase luminescence, Sufu-KO-LIGHT cells, uHTS; Sufu-KO-LIGHT fibroblasts, Gli luciferase reporter luminescence; inhibition, % at 5 µM; 340,000 compounds, 0.74% hits;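 active = inhibition above about 55%, limit read from the data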
Gli antag conf: Gli-SUFU pathway antagonists, confirmation, single concentration, luciferase luminescence, Sufu-KO-LIGHT cells; 2,500 compounds, 40% hits; shares compounds with Gli-Sufu block; inhibition, % at 5 µM; Gli luciferase reporter;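 active = mean inhibition at 5 µM reaching about 45%, limit read from the data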
Gli cytotox: cytotoxicity in Sufu-KO-LIGHT cells, confirmation, cytotoxicity control for Gli-SUFU antagonist project, cell-based, ATP luminescence, single concentration | cytotoxicity, % at 5 µM | 2,500 compounds, 32% hits | shares compounds with Gli-Sufu block | AID 651994, 2013;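 active = mean cytotoxicity at 5 µM above about 25%, limit read from the data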;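 note: cells exposed to compound overnight for roughly 16 to 18 hours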
Wnt3a cs: Wnt3a reporter signal inhibition, confirmation, counter-screen for Gli-SUFU antagonist project, Wnt-LIGHT cells, luminescence, single concentration; inhibition, % at 6.25 µM; Wnt3a-driven luciferase reporter; AID 651995, 2013; 2,500 compounds, 20% hits; shares compounds with Gli-Sufu block;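 active = mean inhibition above about 25%, limit read from the data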
Large screens that a line does not name were inactive (follow-up assays come after a bar, where shown).

COC(=O)C1(C)CN(S(=O)(=O)c2ccc(C)cc2)c2cc(OC)ccc2C1=O (stereo not drawn)	none
NC1=NC[C@H](c2ccccc2)N1CCCCC1CCCCC1	Gli-Sufu block 61.8 | Gli antag conf 53.7 | Gli cytotox 34.2 | Wnt3a cs inactive
Cn1c(=O)c2[nH]c(CCCCCc3nc4ccccc4[nH]3)nc2n(C)c1=O	none
CCCCCc1nc2c(=O)n(C)c3ccccc3c2o1	Gli-Sufu block 76 | Gli antag conf inactive | Gli cytotox inactive | Wnt3a cs inactive
Nc1nc2n(n1)C(c1ccco1)CC(c1ccc(Cl)cc1Cl)N2 (stereo not drawn)	none | Gli antag conf inactive | Gli cytotox inactive | Wnt3a cs inactive
Cc1ccc(OCC(=O)N2CCN(c3nnc(-c4ccc(C)cc4)c4ccccc34)CC2)cc1	none
COc1cccc(-c2nc(NCCN3CCOCC3)c3ccccc3n2)c1O	Gli-Sufu block 98 | Gli antag conf inactive | Gli cytotox inactive | Wnt3a cs inactive
c1ccc(Cn2c(-c3ccccc3)c[n+]3c2SCCC3)cc1	Gli-Sufu block 70 | Gli antag conf 67 | Gli cytotox 37 | Wnt3a cs inactive
Fc1cccc(Nc2c3c(nc4ccccc24)CCC3)c1	none
CC(Nn1cnnc1)c1cc(Cl)ccc1O (stereo not drawn)	Gli-Sufu block 97.6 | Gli antag conf inactive | Gli cytotox inactive | Wnt3a cs inactive
CCOc1ccc(-c2c(=O)n(OCc3ccccn3)c3ccccc3[n+]2[O-])cc1	none
COc1ccc(N2CCN(C(=O)C3CCN(S(=O)(=O)c4ccc5c(c4)CC(C)N5C(=O)C4CC4)CC3)CC2)cc1 (stereo not drawn)	none (no result: LRH-1 inv ag, SRC3 inh, NCOA1 inh, Gli-Sufu block)
CN1CCN(CCC(=O)Nc2ccc(Br)cc2)CC1	Gli-Sufu block 84.4 | Gli antag conf inactive | Gli cytotox inactive | Wnt3a cs inactive
CCc1nn(CCCC(=O)NCc2ccccc2Br)c(=O)c2cc3occc3n12	Gli-Sufu block 82 | Gli antag conf inactive | Gli cytotox inactive | Wnt3a cs inactive
Cc1cc(-c2nnc(SCC(=O)Nc3ccccc3C(F)(F)F)o2)c(C)n1-c1ccccc1	Gli-Sufu block 57.0 | Gli antag conf 66.9 | Gli cytotox inactive | Wnt3a cs 64.5
COc1ccc(C(=O)NCCN(C)C)c2nc3ccccc3cc12	Gli-Sufu block 63.5 | Gli antag conf 70.4 | Gli cytotox 38.5 | Wnt3a cs inactive
O=c1cc(CN2CCCC2)c2ccccc2o1	none (no result: LRH-1 inv ag, SRC3 inh, NCOA1 inh, Gli-Sufu block)
COc1cc(C(=O)NC2CCN(C)CC2)ccc1Nc1ncc2c(n1)N(C1CCCCC1)CCC(=O)N2C	Gli-Sufu block 82 | Gli antag conf 79 | Gli cytotox inactive | Wnt3a cs inactive
CC1(C)Cc2c(cnn2-c2ccccc2)C(NC(=O)c2ccc[n+]([O-])c2)C1 (stereo not drawn)	none | Gli antag conf inactive | Gli cytotox inactive | Wnt3a cs inactive
Cc1oc(/N=C/c2ccc(Cl)cc2)c(C#N)c1C	Gli-Sufu block 71 | Gli antag conf inactive | Gli cytotox inactive | Wnt3a cs inactive
COc1cc(/C=N/NC(=O)c2cc(-c3ccccc3)nc3ccccc23)ccc1O	Gli-Sufu block 59 | Gli antag conf inactive | Gli cytotox inactive | Wnt3a cs inactive
CCNS(=O)(=O)c1ccc(CCC(=O)N2CCN(Cc3ccccc3)CC2)cc1	none
Cc1cc(Nc2cccc(Br)c2)cc(=O)n1-c1cccc(Br)c1	none (no result: LRH-1 inv ag, SRC3 inh, NCOA1 inh, Gli-Sufu block)
COc1ccccc1CNC(=O)C(=O)NCCC1CCCCN1S(=O)(=O)c1ccc(C)cc1 (stereo not drawn)	none | Gli antag conf inactive | Gli cytotox inactive | Wnt3a cs inactive
O=C(NN=C1CCCCCC1)c1ccncc1	none
COc1ccc(CN2C[C@H](COCc3ccccc3)Oc3cccc(F)c3S2(=O)=O)cc1	none (no result: LRH-1 inv ag, SRC3 inh, NCOA1 inh, Gli-Sufu block)
CCCCC(=O)Nc1cc([N+](=O)[O-])ccc1Cl	Gli-Sufu block 92.4 | Gli antag conf inactive | Gli cytotox inactive | Wnt3a cs 32.6
O=C1/C(=C\c2ccccc2)CCC/C1=C/c1ccccc1	none
COc1ccc(N(C(C)C(=O)N2CCCC2)S(C)(=O)=O)cc1 (stereo not drawn)	none
O=C(NCc1ccccc1)[C@@H]1CCCN1C(=O)[C@H]1CCCN1C(=O)c1ccccc1C(F)(F)F	none (no result: LRH-1 inv ag, SRC3 inh, NCOA1 inh, Gli-Sufu block)
COc1ccc(NC(=O)CN(C)CC(=O)NCCc2ccc(F)cc2)cc1	none
COc1ccc2c(c1OC)CN1CCc3cc4c(cc3[C@@H]1[C@@H]2O)OCO4	none (no result: COUP-TFII inh, SRC2 inh)
O=C(Nc1ccc(Oc2ccccc2)nc1)C1CCN(Cc2cccc(F)c2)CC1	none
COc1cc(/C=C2/CCCC(C(=O)C(F)(F)F)=C2O)ccc1O	none
COCCNC(=O)C12CC3CC(CC(Cl)(C3)C1)C2	none | Gli antag conf inactive | Gli cytotox inactive | Wnt3a cs inactive
O=C(NC1CCCC1)c1cc(COc2ccc3ncccc3c2)on1	none (no result: COUP-TFII inh, SRC2 inh) | Gli antag conf 63 | Gli cytotox inactive | Wnt3a cs inactive
COc1ccc(-c2cnc3c(c2)CCC3(C#N)C#N)cc1	none | Gli antag conf 61 | Gli cytotox 47 | Wnt3a cs inactive
COC(=O)[C@]12C[C@H](CC(=O)NCc3ccc(C)o3)C(=O)N(CCC3=CCCCC3)C1=C[C@H](COCc1ccccc1)O[C@@H]2C	none (no result: LRH-1 inv ag, SRC3 inh, NCOA1 inh, Gli-Sufu block)
c1ccc2c(Nc3ccc4c(c3)OCCO4)c3c(nc2c1)CCCC3	none | Gli antag conf inactive | Gli cytotox inactive | Wnt3a cs inactive
O=C1CCN(S(=O)(=O)c2ccccc2)CCN1CCOCc1ccc(C(F)(F)F)cc1	none
CCOc1ccc(-n2c(SCC(=O)Nc3cccc4ccccc34)nnc2-c2ccco2)cc1	none (no result: LRH-1 inv ag, SRC3 inh, NCOA1 inh, Gli-Sufu block)
